# Source: PubChem BioAssay (National Center for Advancing Translational Sciences (NCATS))
# RECQ1 inh-1: blocks DNA unwinding by human RECQ1; Potency, µM (series often up to 57.3 µM), for the others: at the highest dose activity, negative = inhibition, actives largely listed as inhibitors; 240,000 compounds, 0.54% hits; RECQ1 DNA unwinding, red fluorescence kinetic read; AID 2549;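 also: potency is read from the fitted curve at half-maximal effect; plate controls were vehicle for no effect and no enzyme for full effect; nearly all actives have a fitted effect of over 30% in size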
#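 50 nM RECQ1T1 preincubated 15 min with compound in Tris pH 8.0 buffer with MgCl2, DTT, Tween-20 and 2.5 ug/ml poly(dI-dC); started with 200 nM TAMRA/BHQ-2 forked duplex and 2 mM ATP. Unwinding read as fluorescence (525/598 nm), two reads 2 h apart.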
# GCN5L2 inh-1: blocks human GCN5L2 histone acetyltransferase | Q92830 | GCN5L2 HAT assay, ThioGlo1 CoA-SH fluorescence | Potency, µM (doses to about 58.9 µM), without a hit: at the highest dose activity change, negative = inhibition, most hits filed as inhibitors | 390,000 compounds, 0.21% hits; also: potency is read from the fitted curve at half-maximal effect; % is scaled to controls: 0 for no effect and ±100 for the full control effect
#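 Free CoA generated was detected with ThioGlo1 (50uM) fluorescence at Ex340nm/Em540nm, read immediately and after 20 min at room temperature. Enzyme, 20 nM in HEPES pH 7.5 buffer, saw compounds 15 min before adding 75uM H3(1-25) peptide and 70uM acetyl-CoA.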
# TDP1 inh: blocks human tyrosyl-DNA phosphodiesterase 1; recombinant TDP1, AlphaScreen DNA substrate cleavage; Potency, µM (titrated, usually from 130 µM), inactives show at the top dose activity change, negative = inhibition, most hits filed as inhibitors; 350,000 compounds, 0.28% hits; AID 485290; also: potency is read from the fitted curve at half-maximal effect; % is scaled to controls: 0 for no effect and ±100 for the full control effect; nearly all actives have a fitted effect of over 40% in size
#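 Compounds were preincubated with Tdp1 (1 nM final) for 15 min at room temperature before substrate (15 nM final) started a 5 min reaction; beads (10 ug/ml final) were then added for 10 min before AlphaScreen detection.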
# RGS4 inhibitor: inhibitors of human regulator of G protein signaling 4 | 390,000 compounds, 0.039% hits | P49798 | Transcreener GDP fluorescence polarization, RGS4-accelerated GTP hydrolysis | Potency, µM (top dose mostly 114 µM), for the others: at the highest dose activity change, negative = inhibition, hits mostly inhibitors; also: potency is read from the fitted curve at half-maximal effect; % is scaled to controls: 0 for no effect and ±100 for the full control effect; nearly all actives have a fitted effect of over 75% in size
#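 MLSMR compounds (23 nl, pin-transferred) preincubated 10 min at room temperature with a 500nM (2x) first reagent, then RGS4 at 900nM (2x) plus Transcreener GDP mix added; fluorescence polarization (620/688 nm) read before and after 90 min at 30 °C.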
# APE1 inh: inhibitors of human APE1 endonuclease. 350,000 compounds, 0.35% hits. recombinant APE1, TAMRA/BHQ-2 abasic DNA cleavage fluorescence. Potency, µM (top dose mostly 65.8 µM), without a hit: top-dose activity change, negative = inhibition, usual class: inhibitors;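 also: potency is read from the fitted curve at half-maximal effect; plate controls were vehicle for no effect and reference inhibitor for full effect; nearly all actives have a fitted effect of over 55% in size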
#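 APE1 at 0.75 nM final was preincubated with compound 15 min at room temperature, then 50 nM double-stranded THF abasic-site substrate (5'-TAMRA/3'-BHQ-2) was added. Fluorescence (ex 525/em 598 nm) was read kinetically; third-minus-first read gave activity.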
# BLM inh: Bloom syndrome helicase (human) inhibition; recombinant BLM DNA unwinding, fluorescence dequenching; Potency, µM (highest dose often 56.1 µM), for the others: top-dose activity change, negative = inhibition, actives largely listed as inhibitors; 350,000 compounds, 0.2% hits; AID 2528;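 also: potency is read from the fitted curve at half-maximal effect; plate controls were vehicle for no effect and no enzyme for full effect; nearly all actives have a fitted effect of over 35% in size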
# RECQ1 conf: confirmation of human RECQ1 helicase inhibitors | Potency, µM (highest dose often 229 µM), for inactives: at the highest dose activity change, negative = inhibition, hits mostly inhibitors | AID 2708 | 610 compounds, 28% hits | shares compounds with RECQ1 inh-1 | RECQ1 helicase DNA unwinding, fluorescence; also: potency is read from the fitted curve at half-maximal effect; % is scaled to controls: 0 for no effect and ±100 for the full control effect; nearly all actives have a fitted effect of over 45% in size
# RECQ1 ADP FP: counter-screen for RECQ1 inhibitors: ADP displacement; shares compounds with RECQ1 inh-1; ADP fluorescence polarization displacement counterscreen; Potency, µM (highest dose often 228 µM), without a hit: top-dose activity change, negative = inhibition, actives largely listed as inhibitors; 530 compounds, 27% hits; also: potency is read from the fitted curve at half-maximal effect; % is scaled to controls: 0 for no effect and ±100 for the full control effect; nearly all actives have a fitted effect of over 45% in size
# RECQ1 inh-2: confirmation of human RECQ1 helicase inhibitors. shares compounds with RECQ1 inh-1. recombinant RECQ1 DNA unwinding, red fluorescence. Potency, µM (highest dose often 119 µM), for inactives: top-dose activity, negative = inhibition, actives largely listed as inhibitors. 1,100 compounds, 15% hits. AID 504841; also: potency is read from the fitted curve at half-maximal effect; % is scaled to controls: 0 for no effect and ±100 for the full control effect; nearly all actives have a fitted effect of over 50% in size
# GCN5L2 inh-2: human KAT2A HAT inhibition, hit confirmation | shares compounds with GCN5L2 inh-1 | GCN5L2 HAT, ThioGlo1 CoA fluorescence, 20 min | Potency, µM, hits mostly inhibitors | 140 compounds, 70% hits | AID 588347
# * = called active by the depositor; i = inactive; ? = inconclusive; · = not tested or not shown; ! = a repeat was not active; [ ] = another dose, or the depositor's remark. Shown are actives, neighbours in structure and some others; about 0.87% of the full set was active somewhere. Calls follow the shape of the dose curve; as a rule, active = well fitted curve in the direction sought with a large enough effect; inconclusive = small, poorly fitted or top-dose-only effect, or another doubt; inactive = no such curve, though single readings can be large; an effect the other way counts as inactive or inconclusive.
SMILES,RECQ1 inh-1,GCN5L2 inh-1,TDP1 inh,RGS4 inhibitor,APE1 inh,BLM inh,RECQ1 conf,RECQ1 ADP FP,others
COc1ccc(C(C)(C)C)cc1NC(=O)CCCn1c(=O)oc2ccccc21,-3%,35%,3%,14%,2%,-5%,·,·,
CCCSP(=S)(OCC)Oc1ccc(Cl)cc1Cl (stereo unspecified),-8%,-19%,13%,·,-11%,-2%,·,·,
COc1ccccc1CN1CCCCC1c1cccnc1 (stereo unspecified),2%,3%,5%,-16%,-3%,-1%,·,·,
CC(C)CCCC(C)C1CCC2C3CC(O)[C@@]4(O)CC(O)CC[C@@]4(C)C3CC[C@@]12C (stereo partly specified),-7%,?,4%,·,21%,-14%,·,·,
Cn1c(CNC(=O)c2ccco2)nnc1SCC(=O)N1c2ccccc2Sc2ccccc21,3%,?,5%,-29%,-7%,-2%,-1%,14%,
CCc1ccc(N2C(=O)NC(=O)/C(=C/c3cccn3CCOc3ccc(C)cc3)C2=O)cc1,?,28%,5%,-54%,?,-14%,·,·,
COc1ccc(C(=O)N2CCC3(CC2)OCCO3)cc1,·,-1%,·,17%,9%,1%,·,·,
C=C(C)[C@@H]1CC[C@]2(C(=O)O)CC[C@]3(C)[C@H](CCC4[C@@]5(C)CC[C@H](O)C(C)(C)[C@@H]5CC[C@]43C)[C@@H]12 (stereo partly specified),i,4%,4%,i,6%,·,·,·,
O=C(c1ccc2nc(-c3ccco3)c(-c3ccco3)nc2c1)N1CCC2(CC1)OCCO2,13µM*,-11%,·,-34%,?,28µM*,18%[114 µM],·,RECQ1 inh-2=-7%
C[C@H](CCC(=O)O)[C@H]1CC[C@@H]2[C@H]3CC[C@H]4C[C@H](O)CC[C@]4(C)[C@@H]3CC[C@@]21C,-23%,?,?,i,?,?,·,·,
CCOC(=O)C1CCCN(c2ccc([N+](=O)[O-])c3nonc23)C1 (stereo unspecified),28µM*,-16%,6%,18%,?,-11%,·,·,RECQ1 inh-2=56µM*
CCn1nc(-c2cccs2)nc2c(=O)n(C)c(=O)nc1-2,3.5µM*,-16%,2%,-33%,-3%,1.1µM*,?,7%[91.9 µM],
COc1ccc(C(O)P(=O)(OC2CCCCC2)c2ccc(N(C)C)cc2)cc1OC (stereo unspecified),-5%,-3%,4%,25%,17%,-4%,·,·,
Cc1cc(C(C#N)c2ccc(Cl)cc2)c(Cl)cc1NC(=O)c1cc(I)cc(I)c1O (stereo unspecified),·,10µM*,18%,?,-29%,?,·,·,GCN5L2 inh-2=?
CC[C@H]1CC2CN3CCc4c([nH]c5cc(OC)ccc45)[C@](C(=O)OC)(C2)[C@H]13,·,·,·,-24%,·,·,·,·,
O=C(O)c1ccccc1-c1c2cc(Br)c(=O)cc-2oc2[c]([Hg])c(O)c(Br)cc12,25µM*,3.2µM*!,25%,·,25µM*,16µM*,11µM*,0.2µM*,
O=NN(c1ccccc1)c1ccccc1,-17%,·,9%,·,-1%,·,·,·,
COc1ccc2c3c([nH]c2c1)C(C)=NCC3,14µM*!,?,9%,-10%,?,?,-67%,18µM*,RECQ1 inh-2=50µM*
